From PubChem BioAssay (EPA / NIEHS)
More than one record can exist for a structure, and the calls need not agree. Activity calls are given as the source filed them. Rule for the calls: active = hit-call score of the fitted dose curve at least 0.9, where 1 is the maximum; inactive = score below 0.9.

test: ATG_TAL_CIS: Attagene CIS-FACTORIAL HepG2 Assay for human TAL Basal Promoter (AID 2282966); conditions: HepG2 Attagene cis-factorial TAL promoter reporter; actives raise or lower the signal
Method: ATG_CIS is a cell-based, multiplexed-readout assay that uses HepG2, a human liver cell line, with measurements taken at 24 hours after chemical dosing in a 24-well plate.ATG_TAL_CIS is one of 52 assay component(s) measured or calculated from the ATG_CIS assay. It is designed to make measurements of mRNA induction, a form of inducible reporter, as detected with fluorescence intensity signals by Reverse transcription polymerase chain reaction (RT-PCR) and Capillary electrophoresis technology.Data from the assay component ATG_TAL_CIS was analyzed into 1 assay endpoint. This assay endpoint, ATG_TAL_CIS, was analyzed with bidirectional fitting relative to DMSO as the negative control and baseline of activity. Using a type of inducible reporter, measures of mRNA for gain or loss-of-signal activity can be used to understand the background control at the transcription factor-level as they relate to the gene . Furthermore, this assay endpoint can be referred to as a secondary readout, because this assay has produced multiple assay endpoints where this one serves a background control function. To generalize the intended target to other relatable targets, this assay endpoint is annotated to the background measurement intended target family, where the subfamily is internal marker.
Human liver HepG2 cells are transiently transfected with multiple reporter transcription units (MRTUs) in 6-well plates using FuGene 6 reagent (Roche; 3 ml FuGene/1 mg DNA). The MRTU constructs are regulated by a cis-regulating element (promoter). […] A major difference between the CIS and TRANS system is that in CIS activities of endogenous TFs are measured, whereas the TRANS assay evaluates changes in activities of exogenous, chimeric NR-Gal4 proteins. […] At the end of 24 hour incubation, total RNA was isolated using TriZol reagent (Invitrogen). The isolated RNA is then reverse-transcribed using oligo(dT) primer and Mo-MLV reverse transcriptase (Invitrogen) with DNAse I (Ambion) treatment for 30 min. The one-tenth of the produced cDNA was amplified by PCR using Taq DNA polymerase (Invitrogen) and two reporter sequence-specific primers. The PCR products were fluorescently labeled by primer extension with 6-arboxyfluorescein (6-FAM) 5'-labeled reporter sequence-specific primer (2 min at 95 C, 20 s at 68 C and 10 min at 72 C) and these products were digested with 5U of HpaI (New England Biolabs) for 2h at 37 C. The fragments were purified using Qiaquick PCR columns (Qiagen), analyzed on an ABI 3130xL genetic analyzer (Applied Biosystems) with peak positions identified by using a set of X-rhodamine (ROX)-labeled MapMarker1000 molecular weight standards (BioVentures). The raw capillary electrophoresis data was processed using Attagraph software (Attagene).

SMILES | outcome | AC50
CCCOC(=O)NCCCN(C)C | inactive | 
COC(=O)c1ccccc1S(=O)(=O)NC(=O)Nc1nc(OC(F)F)cc(OC(F)F)n1 | inactive | 
COC(=O)c1ccccc1C(=O)O | inactive | 
c1ccc2[nH]c(-c3cscn3)nc2c1 | inactive | 
Oc1ccc(C(c2ccc(O)cc2)C(Cl)(Cl)Cl)cc1 | inactive | 
CC(=O)[C@H]1CC[C@H]2[C@@H]3CCC4=CC(=O)CC[C@]4(C)[C@H]3CC[C@]12C | inactive | 177 µM (active)
CCOC(=O)C(C)Oc1ccc(Oc2cnc3cc(Cl)ccc3n2)cc1 (stereo not given) | inactive | 
CCCCC(CC)COC(=O)c1ccccc1C(=O)O (stereo not given) | inactive | 
O=C(O)C1(C(=O)Nc2ccc(Cl)cc2Cl)CC1 | inactive | 
CC1(C)C(C=C(Cl)Cl)C1C(=O)OCc1cccc(Oc2ccccc2)c1 (stereo not given) | inactive | 
CSC(=O)c1cccc2nnsc12 | inactive | 
CCOC(=O)c1ccc(O)cc1 | inactive | 
N#CSCSc1nc2ccccc2s1 | inactive | 
CCOC(=O)COc1cc(-n2ncc(C(F)(F)F)c(C)c2=O)c(F)cc1Cl | inactive | 
C#C[C@]1(O)CC[C@H]2[C@@H]3CCC4=CC(=O)CC[C@@H]4[C@H]3CC[C@@]21CC | inactive | 
CCN(CC)C(=O)c1cccc(C)c1 | inactive | 
CCOC(=O)C(C)Oc1ccc(Oc2nc3ccc(Cl)cc3o2)cc1 (stereo not given) | inactive | 
CCC(C)OC(=O)N1CCCCC1CCO (stereo not given) | inactive | 
CCNc1nc(N)nc(Cl)n1 | inactive | 

SMILES | outcome | AC50
CCCOC(=O)c1ccc(C(=O)OCCC)nc1 | inactive | 
C=CCOC(Cn1ccnc1)c1ccc(Cl)cc1Cl (stereo not given) | inactive | 
CCCCCOC(=O)COc1cc(N2C(=O)C3=C(CCCC3)C2=O)c(F)cc1Cl | inactive | 
C[C@]12CC[C@@H]3c4ccc(O)cc4C[C@@H](CCCCCCCCCS(=O)CCCC(F)(F)C(F)(F)F)[C@H]3[C@@H]1CC[C@@H]2O (stereo not given in full) | inactive | 
COCCO | inactive | 
O=C(c1ccccc1)C1CCCCC1 | inactive | 
CC(=O)S[C@@H]1CC2=CC(=O)CC[C@]2(C)[C@H]2CC[C@@]3(C)[C@@H](CC[C@@]34CCC(=O)O4)[C@H]12 | inactive | 
CCOC(=O)[C@H](C)Oc1ccc(Oc2nc3ccc(Cl)cc3o2)cc1 | inactive | 
CCSC(=O)N(CC(C)C)CC(C)C | inactive | 
Cc1nn(C)c(Oc2ccccc2)c1C=NOCc1ccc(C(=O)OC(C)(C)C)cc1 | inactive | 
S=C(S)NCCNC(=S)S.[Mn+2].[S-]C([S-])=NCCN=C([S-])[S-].[Zn+2] | inactive | 
S=C([S-])NCCNC(=S)[S-].[Mn+2] | inactive | 
CCCN(CCC)C(=O)SCC | inactive | 
OB(O)O | inactive | 
COC(=O)c1ccc(I)cc1S(=O)(=O)NC(=O)Nc1nc(C)nc(OC)n1 | inactive | 
N[C@@H](Cc1cc(I)c(Oc2ccc(O)c(I)c2)c(I)c1)C(=O)O | inactive | 
CC(C)(c1ccc(O)cc1)c1ccc(O)cc1 | inactive | 162 µM (active)
COC(=O)c1cccc(C)c1S(=O)(=O)NC(=O)Nc1nc(OCC(F)(F)F)nc(N(C)C)n1 | inactive | 
C#CCOC(=O)[C@@H](C)Oc1ccc(Oc2ncc(Cl)cc2F)cc1 | inactive | 
